Reference: PubChem BioAssay AID602295 (Broad Institute, 2012)
Active and inactive are the calls of the source.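 How the source made its calls: active means every separate test run called active, meaning the signal drops and a potency is fitted within twice the top valid dose; inconclusive means runs disagree, poor fit, or flat partial inhibition; inactive means all runs inactive, flat, opposite direction or too weak.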

target: Mitogen-activated protein kinase 3 (Homo sapiens) (UniProt P27361); assay: inhibition of MAPK3 kinase activity – biochemical, ADP-Glo luminescence, cherry pick, set 2, selectivity assay for Dyrk1A inhibitor NFAT project, dose response (AID 602295); settings: ERK1 kinase, 120 min; series mostly up to 10 µM
Sequence (P27361 whole entry, looked up): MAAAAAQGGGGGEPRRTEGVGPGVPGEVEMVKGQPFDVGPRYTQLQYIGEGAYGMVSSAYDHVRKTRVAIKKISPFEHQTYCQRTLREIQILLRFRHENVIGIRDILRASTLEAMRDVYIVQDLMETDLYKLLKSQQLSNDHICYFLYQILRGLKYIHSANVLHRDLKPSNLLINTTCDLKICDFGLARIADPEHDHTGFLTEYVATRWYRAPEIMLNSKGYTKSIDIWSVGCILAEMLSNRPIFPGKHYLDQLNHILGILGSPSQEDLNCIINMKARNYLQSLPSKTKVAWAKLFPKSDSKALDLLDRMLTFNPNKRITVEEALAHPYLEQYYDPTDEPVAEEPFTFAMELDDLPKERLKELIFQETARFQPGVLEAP

outcome, inactive:
Cc1noc(CN(C)c2ncnc3ccc(-c4ccc5c(c4)OCO5)cc23)n1
CCN1CCN(Cc2ccc(NC(=O)c3ccc(C)c(NC(=O)N4CCNC4=O)c3)cc2C(F)(F)F)CC1
CCOC(=O)c1ccc(-c2ccc3ncnc(N(C)Cc4sccc4C)c3c2)o1
Clc1ccc(Nc2nccc(-c3ccc4c(c3)OCO4)n2)cc1
O=C(O)COc1ccc(/C=C/c2nc3ccc([N+](=O)[O-])cc3s2)cc1
CN(C)S(=O)(=O)c1ccc(NC(=O)c2cc3ccccc3o2)cc1
CN(Cc1nccs1)c1ncnc2ccc(-c3ccc4c(c3)OCO4)cc12
Clc1ccc(CNc2nccc(-c3ccc4cn[nH]c4c3)n2)cc1Cl
CN(Cc1cccs1)c1ncnc2ccc(-c3ccc4c(c3)OCO4)cc12
CN(C)c1ccc(-c2nccc(NCc3cccs3)n2)cc1
c1coc(CCNc2ncnc3ccc(-c4ccc5c(c4)OCO5)cc23)c1
O=C(NCc1ccco1)c1sc2ccccc2c1Cl
Cc1ccsc1CN(C)c1ncnc2ccc(-c3ccoc3)cc12
CC1Cc2ccccc2N1c1ncnc2nc[nH]c12 (configuration not stated)
Cc1c(-c2ccnc(NCc3cccnc3)n2)sc(=O)n1C
Clc1ccc(CNc2ncncc2-c2ccc3c(c2)OCO3)cc1
c1cncc(CNc2nccc(-c3ccc4[nH]ncc4c3)n2)c1
Clc1cc(Cl)cc(CNc2ncncc2-c2ccc3c(c2)OCO3)c1
Cc1nc(CNc2ncnc3ccc(-c4ccoc4)cc23)cs1
c1csc(CNc2ncnc3ccc(-c4ccoc4)cc23)c1
CCCC(=O)Nc1nc(-c2ccc3c(c2)OCCO3)cs1
COc1cccc(Nc2nc(NCCO)c3ccccc3n2)c1
Clc1ccc(CNc2nccc(-c3ccc4c(c3)OCCO4)n2)cc1Cl
c1nc(NCC2CCCC2)c2cc(-c3ccc4c(c3)OCO4)ccc2n1
COc1ccc2c(c1)CCc1c-2n[nH]c1C(=O)O
Cc1ccc(CNc2ncnc3ccc(-c4ccoc4C)cc23)o1
CC(=O)Nc1cccc(NC(=O)c2cc3ccccc3o2)c1
Cc1csc(CN(C)c2ncnc3ccc(-c4ccc5c(c4)OCO5)cc23)n1
Clc1ccc(CNc2nccc(-c3ccc4[nH]ncc4c3)n2)cc1Cl
Clc1ccccc1-c1ccc2ncnc(NCc3ccc4c(c3)OCO4)c2c1
CC(Nc1nc(-c2cccnc2)nc2ccccc12)c1ccc(F)cc1 (configuration not stated)
Cc1nc(CNc2ncnc3ccc(-c4ccc5c(c4)OCO5)cc23)cs1
